The record followed here is ChEMBL document CHEMBL2218924, “A broad activity screen in support of a chemogenomic map for kinase signalling research and drug discovery” (Biochem J, 2013).

Assay [1] concerns the target Death-associated protein kinase 1 (Homo sapiens) (UniProt P53355). Particulars: at 10 µM.
For assay [2], the target named is Death-associated protein kinase 2 (Homo sapiens) (UniProt Q9UIK4). The following applies: at 1 µM.
Assay [3] shares this target. Particulars: at 10 µM.
For assay [4], the target named is T1, Serine/threonine-protein kinase DCLK2 (Homo sapiens) (UniProt Q8N568).
T1 sequence (whole entry): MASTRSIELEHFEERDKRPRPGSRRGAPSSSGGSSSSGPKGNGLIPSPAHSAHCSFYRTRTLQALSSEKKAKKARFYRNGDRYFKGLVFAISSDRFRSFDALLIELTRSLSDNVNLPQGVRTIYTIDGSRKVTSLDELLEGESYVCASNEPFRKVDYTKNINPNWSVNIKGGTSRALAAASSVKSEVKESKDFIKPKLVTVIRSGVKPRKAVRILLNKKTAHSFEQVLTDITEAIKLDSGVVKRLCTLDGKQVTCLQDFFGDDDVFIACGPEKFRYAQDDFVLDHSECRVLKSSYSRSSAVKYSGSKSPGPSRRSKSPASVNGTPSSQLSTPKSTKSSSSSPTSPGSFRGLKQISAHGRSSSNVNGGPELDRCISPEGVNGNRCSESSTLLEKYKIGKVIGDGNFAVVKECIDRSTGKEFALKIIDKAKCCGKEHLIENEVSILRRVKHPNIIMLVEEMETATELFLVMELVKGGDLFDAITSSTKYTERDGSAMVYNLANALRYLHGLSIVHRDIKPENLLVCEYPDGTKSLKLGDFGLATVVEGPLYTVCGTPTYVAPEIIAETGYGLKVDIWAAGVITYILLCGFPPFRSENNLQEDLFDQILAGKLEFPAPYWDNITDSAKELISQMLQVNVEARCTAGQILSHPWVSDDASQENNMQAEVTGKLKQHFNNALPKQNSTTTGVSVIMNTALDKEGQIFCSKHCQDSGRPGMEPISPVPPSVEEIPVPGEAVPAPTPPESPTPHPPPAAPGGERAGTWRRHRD
The following applies: at 1 µM.

For assay [5], the target named is T1, Serine/threonine-protein kinase DCLK2 (Homo sapiens). Particulars: at 10 µM.
Assay [6] deals with T2, Discoidin domain-containing receptor 2 (Homo sapiens) (UniProt Q16832).
T2 sequence (whole entry): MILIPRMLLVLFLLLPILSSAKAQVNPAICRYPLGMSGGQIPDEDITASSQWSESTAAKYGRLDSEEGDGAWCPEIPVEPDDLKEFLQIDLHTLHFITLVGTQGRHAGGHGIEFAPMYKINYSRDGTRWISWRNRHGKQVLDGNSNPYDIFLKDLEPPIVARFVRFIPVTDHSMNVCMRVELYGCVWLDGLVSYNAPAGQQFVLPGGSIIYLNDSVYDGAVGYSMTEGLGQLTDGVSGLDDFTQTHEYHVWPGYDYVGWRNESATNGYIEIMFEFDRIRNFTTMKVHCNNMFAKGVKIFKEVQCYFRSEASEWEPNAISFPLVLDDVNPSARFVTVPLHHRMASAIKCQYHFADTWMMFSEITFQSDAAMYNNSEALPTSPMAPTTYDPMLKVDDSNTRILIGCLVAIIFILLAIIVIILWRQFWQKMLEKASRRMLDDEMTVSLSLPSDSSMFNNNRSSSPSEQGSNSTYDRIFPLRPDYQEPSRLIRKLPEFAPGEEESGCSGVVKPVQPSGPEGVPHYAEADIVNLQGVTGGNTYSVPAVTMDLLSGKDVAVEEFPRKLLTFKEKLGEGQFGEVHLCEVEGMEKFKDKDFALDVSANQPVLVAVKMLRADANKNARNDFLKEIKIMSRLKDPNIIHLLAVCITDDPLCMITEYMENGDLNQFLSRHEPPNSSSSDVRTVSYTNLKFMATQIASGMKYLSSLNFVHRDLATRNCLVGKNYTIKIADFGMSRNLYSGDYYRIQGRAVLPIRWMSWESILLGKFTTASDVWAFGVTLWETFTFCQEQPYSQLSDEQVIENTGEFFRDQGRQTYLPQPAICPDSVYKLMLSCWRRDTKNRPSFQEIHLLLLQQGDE
Particulars: at 1 µM.

Assay [7] concerns the target T2, Discoidin domain-containing receptor 2 (Homo sapiens). Particulars: at 10 µM.
Assay [8] has as its target T3, Myotonin-protein kinase (Homo sapiens) (UniProt Q09013).
T3 sequence (whole entry): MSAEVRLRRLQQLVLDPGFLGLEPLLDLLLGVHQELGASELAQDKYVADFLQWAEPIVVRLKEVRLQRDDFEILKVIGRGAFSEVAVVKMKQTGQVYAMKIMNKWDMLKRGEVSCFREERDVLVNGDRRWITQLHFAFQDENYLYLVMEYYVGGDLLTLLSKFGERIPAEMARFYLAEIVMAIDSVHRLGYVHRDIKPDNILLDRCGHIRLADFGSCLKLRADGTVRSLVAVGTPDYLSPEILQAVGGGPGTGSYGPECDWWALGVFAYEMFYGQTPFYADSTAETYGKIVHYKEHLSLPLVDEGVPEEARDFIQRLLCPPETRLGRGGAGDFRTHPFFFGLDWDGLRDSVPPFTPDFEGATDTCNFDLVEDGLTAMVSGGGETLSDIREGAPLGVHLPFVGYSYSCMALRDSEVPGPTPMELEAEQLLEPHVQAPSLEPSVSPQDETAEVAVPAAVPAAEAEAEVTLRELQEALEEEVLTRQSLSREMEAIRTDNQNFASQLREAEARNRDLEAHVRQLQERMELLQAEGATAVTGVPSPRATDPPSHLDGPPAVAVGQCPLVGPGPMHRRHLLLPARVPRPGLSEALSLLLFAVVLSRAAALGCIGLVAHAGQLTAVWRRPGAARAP
Particulars: at 1 µM.

Assay [9] addresses T3, Myotonin-protein kinase (Homo sapiens). Particulars: at 10 µM.
In assay [10] the target is T4, Serine/threonine-protein kinase 17A (Homo sapiens) (UniProt Q9UEE5).
T4 sequence (whole entry): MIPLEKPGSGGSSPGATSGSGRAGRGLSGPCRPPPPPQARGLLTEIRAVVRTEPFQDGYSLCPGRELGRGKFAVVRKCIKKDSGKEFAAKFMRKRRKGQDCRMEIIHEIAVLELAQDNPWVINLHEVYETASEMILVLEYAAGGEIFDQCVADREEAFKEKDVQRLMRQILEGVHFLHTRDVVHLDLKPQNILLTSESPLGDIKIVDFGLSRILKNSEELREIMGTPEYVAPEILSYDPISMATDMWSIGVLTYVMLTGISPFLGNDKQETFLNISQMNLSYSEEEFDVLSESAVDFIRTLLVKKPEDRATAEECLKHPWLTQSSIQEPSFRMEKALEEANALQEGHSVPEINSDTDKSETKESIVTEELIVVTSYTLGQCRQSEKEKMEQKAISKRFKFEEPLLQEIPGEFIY
Particulars: at 1 µM.

Assay [11] has as its target T4, Serine/threonine-protein kinase 17A (Homo sapiens). Particulars: at 10 µM.
For assay [12], the target named is T5, Dual specificity tyrosine-phosphorylation-regulated kinase 2 (Homo sapiens) (UniProt Q92630).
T5 sequence (whole entry): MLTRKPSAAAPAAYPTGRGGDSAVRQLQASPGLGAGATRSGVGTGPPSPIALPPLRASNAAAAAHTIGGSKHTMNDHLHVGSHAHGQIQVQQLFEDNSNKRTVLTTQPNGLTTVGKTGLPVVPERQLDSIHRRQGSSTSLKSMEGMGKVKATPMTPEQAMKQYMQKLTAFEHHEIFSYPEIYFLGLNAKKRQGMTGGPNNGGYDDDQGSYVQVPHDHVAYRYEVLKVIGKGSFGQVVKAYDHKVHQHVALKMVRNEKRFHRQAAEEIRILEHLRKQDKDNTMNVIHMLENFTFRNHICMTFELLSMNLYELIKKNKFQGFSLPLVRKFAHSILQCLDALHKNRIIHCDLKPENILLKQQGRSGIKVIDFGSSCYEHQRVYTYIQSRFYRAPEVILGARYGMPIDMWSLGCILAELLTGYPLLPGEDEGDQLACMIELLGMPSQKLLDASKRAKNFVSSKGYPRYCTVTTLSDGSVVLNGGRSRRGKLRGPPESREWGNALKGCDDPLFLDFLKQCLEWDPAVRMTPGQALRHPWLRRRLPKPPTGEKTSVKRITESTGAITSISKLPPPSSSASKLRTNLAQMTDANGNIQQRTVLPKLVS
Particulars: at 1 µM.

Assay [13] addresses T5, Dual specificity tyrosine-phosphorylation-regulated kinase 2 (Homo sapiens). Particulars: at 10 µM.
Assay [14] addresses T6, Ephrin type-A receptor 1 (Homo sapiens) (UniProt P21709).
T6 sequence (whole entry): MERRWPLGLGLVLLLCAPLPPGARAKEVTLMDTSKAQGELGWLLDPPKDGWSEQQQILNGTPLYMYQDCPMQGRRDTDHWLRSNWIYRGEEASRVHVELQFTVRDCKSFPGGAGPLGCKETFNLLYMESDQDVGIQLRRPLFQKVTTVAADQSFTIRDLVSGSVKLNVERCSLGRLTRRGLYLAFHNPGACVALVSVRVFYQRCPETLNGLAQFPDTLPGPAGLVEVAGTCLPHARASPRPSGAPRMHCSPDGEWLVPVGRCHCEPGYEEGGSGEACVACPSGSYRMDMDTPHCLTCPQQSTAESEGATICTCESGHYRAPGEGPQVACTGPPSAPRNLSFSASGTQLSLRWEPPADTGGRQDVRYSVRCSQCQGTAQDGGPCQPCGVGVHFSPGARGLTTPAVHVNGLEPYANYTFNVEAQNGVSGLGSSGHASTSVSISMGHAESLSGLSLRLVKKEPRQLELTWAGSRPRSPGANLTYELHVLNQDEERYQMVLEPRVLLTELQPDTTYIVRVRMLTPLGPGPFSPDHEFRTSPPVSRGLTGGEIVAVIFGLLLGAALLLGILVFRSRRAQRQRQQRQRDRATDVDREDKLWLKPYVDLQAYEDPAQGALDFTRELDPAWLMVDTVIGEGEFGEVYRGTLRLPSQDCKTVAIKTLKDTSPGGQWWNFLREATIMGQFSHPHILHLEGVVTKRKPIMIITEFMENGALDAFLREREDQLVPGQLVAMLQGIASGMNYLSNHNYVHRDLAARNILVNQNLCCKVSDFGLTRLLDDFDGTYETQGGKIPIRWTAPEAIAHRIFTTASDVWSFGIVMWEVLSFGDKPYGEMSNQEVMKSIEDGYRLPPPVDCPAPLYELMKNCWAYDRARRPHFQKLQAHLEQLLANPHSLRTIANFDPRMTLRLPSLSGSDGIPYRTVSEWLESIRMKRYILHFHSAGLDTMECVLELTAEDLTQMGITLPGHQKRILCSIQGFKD
Particulars: at 1 µM.

Assay [15] addresses T6, Ephrin type-A receptor 1 (Homo sapiens). Particulars: at 10 µM.
Assay [16] deals with Ephrin type-A receptor 2 (Homo sapiens) (UniProt P29317). Particulars: at 1 µM.
For assay [17] the target is unchanged. The following applies: at 10 µM.
The target of assay [18] is T7, Ephrin type-A receptor 3 (Homo sapiens) (UniProt P29320).
T7 sequence (whole entry): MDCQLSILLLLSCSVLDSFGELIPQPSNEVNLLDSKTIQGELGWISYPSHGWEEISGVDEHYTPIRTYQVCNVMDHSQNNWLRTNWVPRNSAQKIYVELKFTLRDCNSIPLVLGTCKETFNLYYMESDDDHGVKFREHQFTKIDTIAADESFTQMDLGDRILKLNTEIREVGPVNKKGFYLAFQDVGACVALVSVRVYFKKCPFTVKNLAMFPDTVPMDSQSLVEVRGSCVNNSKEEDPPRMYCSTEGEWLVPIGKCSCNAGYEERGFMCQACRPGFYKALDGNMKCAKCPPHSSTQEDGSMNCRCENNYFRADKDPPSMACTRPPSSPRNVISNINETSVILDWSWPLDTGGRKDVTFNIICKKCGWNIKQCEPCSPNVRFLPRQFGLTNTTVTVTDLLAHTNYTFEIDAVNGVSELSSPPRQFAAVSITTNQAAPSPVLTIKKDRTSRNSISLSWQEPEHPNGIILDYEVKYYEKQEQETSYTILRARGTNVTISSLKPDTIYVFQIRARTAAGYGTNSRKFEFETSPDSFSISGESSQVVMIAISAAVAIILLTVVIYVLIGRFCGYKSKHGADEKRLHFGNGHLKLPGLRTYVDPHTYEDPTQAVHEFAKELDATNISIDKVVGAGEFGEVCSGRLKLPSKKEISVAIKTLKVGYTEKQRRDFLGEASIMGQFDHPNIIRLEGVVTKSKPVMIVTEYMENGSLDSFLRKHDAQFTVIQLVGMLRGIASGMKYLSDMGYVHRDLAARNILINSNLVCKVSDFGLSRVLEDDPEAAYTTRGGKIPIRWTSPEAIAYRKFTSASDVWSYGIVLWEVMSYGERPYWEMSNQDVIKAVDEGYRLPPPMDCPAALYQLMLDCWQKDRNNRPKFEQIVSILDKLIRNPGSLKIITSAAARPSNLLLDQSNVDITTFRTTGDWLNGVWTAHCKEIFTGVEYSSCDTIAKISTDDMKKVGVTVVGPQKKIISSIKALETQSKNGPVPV
Particulars: at 1 µM.

Sequence of Death-associated protein kinase 2 (Homo sapiens) (Q9UIK4 whole entry, looked up): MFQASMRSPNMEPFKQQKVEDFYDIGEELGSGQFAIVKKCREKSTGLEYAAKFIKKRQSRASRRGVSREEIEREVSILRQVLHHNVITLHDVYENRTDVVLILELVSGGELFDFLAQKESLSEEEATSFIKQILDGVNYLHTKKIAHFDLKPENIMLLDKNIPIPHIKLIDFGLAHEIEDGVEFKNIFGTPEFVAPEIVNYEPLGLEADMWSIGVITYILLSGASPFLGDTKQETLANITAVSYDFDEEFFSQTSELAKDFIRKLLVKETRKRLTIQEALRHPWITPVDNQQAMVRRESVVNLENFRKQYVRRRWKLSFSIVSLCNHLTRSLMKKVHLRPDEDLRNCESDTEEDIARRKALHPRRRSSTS
Sequence of Ephrin type-A receptor 2 (Homo sapiens) (P29317 whole entry): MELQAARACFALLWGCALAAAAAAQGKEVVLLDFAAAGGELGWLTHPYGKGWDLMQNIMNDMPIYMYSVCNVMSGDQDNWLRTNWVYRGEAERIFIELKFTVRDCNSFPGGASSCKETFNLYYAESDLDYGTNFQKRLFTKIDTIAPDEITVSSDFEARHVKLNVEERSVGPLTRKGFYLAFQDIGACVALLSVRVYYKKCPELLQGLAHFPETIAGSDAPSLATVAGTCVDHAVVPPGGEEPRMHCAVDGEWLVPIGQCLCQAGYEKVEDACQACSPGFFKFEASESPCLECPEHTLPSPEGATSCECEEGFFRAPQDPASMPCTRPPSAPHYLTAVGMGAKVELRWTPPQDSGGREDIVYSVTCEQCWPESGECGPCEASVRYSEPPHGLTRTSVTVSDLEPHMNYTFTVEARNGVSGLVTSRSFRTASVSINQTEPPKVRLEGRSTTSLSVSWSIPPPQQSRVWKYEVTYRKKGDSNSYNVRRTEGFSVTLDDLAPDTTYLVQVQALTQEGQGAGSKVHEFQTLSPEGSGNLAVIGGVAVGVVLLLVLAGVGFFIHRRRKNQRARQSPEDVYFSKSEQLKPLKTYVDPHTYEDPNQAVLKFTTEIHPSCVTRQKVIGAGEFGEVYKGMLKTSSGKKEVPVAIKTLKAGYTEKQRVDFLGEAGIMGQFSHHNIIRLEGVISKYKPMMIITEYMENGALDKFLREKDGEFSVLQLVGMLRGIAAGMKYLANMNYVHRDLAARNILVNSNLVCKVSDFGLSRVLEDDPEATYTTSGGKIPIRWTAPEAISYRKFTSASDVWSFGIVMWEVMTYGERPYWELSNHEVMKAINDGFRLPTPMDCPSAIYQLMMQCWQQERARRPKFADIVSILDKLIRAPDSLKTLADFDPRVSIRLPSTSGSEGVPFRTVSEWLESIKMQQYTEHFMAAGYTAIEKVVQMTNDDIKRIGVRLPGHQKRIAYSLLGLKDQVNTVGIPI
Sequence of Death-associated protein kinase 1 (Homo sapiens) (P53355 whole entry, looked up): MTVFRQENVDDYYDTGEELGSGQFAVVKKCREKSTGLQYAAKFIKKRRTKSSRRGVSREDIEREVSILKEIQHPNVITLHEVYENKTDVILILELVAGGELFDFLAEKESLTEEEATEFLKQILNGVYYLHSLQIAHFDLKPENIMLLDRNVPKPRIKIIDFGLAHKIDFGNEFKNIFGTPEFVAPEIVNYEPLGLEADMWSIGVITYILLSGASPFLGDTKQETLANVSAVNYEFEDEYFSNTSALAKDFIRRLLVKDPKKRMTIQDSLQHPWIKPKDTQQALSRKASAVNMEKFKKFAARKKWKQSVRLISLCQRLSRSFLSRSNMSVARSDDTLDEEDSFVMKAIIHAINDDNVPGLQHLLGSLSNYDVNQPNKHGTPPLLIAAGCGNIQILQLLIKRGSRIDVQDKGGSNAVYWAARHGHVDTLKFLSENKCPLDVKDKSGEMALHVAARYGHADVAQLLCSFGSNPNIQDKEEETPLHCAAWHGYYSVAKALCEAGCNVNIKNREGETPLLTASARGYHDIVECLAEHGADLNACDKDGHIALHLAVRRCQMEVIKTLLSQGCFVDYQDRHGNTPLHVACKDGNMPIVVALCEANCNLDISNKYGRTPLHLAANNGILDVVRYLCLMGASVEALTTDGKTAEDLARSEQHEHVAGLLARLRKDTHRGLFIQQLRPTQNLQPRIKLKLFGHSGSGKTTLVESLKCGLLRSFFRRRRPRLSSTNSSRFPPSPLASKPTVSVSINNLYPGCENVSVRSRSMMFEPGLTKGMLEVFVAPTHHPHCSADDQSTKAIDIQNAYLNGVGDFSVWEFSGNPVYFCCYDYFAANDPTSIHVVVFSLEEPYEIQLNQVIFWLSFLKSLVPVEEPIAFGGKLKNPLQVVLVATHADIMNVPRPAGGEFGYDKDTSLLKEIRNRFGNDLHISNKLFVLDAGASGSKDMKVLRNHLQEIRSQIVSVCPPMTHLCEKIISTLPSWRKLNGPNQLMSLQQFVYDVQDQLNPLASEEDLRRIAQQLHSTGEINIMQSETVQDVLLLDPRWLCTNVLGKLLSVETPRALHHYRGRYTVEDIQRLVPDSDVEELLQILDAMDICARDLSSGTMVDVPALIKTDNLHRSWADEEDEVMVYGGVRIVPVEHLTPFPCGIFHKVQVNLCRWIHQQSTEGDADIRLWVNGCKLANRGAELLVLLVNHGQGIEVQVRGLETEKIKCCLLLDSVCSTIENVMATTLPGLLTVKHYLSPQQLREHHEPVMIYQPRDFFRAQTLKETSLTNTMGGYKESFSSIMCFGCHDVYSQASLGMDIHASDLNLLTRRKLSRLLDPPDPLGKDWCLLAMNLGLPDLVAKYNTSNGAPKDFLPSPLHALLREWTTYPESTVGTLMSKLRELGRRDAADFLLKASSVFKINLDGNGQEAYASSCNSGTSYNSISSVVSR

For orientation: residual activity means the signal under treatment as a percentage of the control signal. Regarding `CC#CC(=O)Nc1cc2c(Nc3ccc(F)c(Cl)c3)ncnc2cn1`, the residual activity in [1] turned out to be 90%; in [2] it was 88%; in [3], 104%; in [4] it was 77%; in [5] it was 96%; in [6] it was 96%. For the same compound, the residual activity in assay [7] was found to be 93%; in [8] it was 113%; in assay [9], 115%; in assay [10] it was 105%; in assay [11], 105%; in assay [12], 102%. Further, the residual activity was found to be 93% in assay [13]; 102% in assay [14]; 105% in assay [15]; 100% in assay [16]; 101% in assay [17]; 113% in [18].

Regarding `Oc1n[nH]c2nnc(-c3c(-c4ccccc4)nn4ccccc34)cc12`, the residual activity was 39% in [1]; 62% in assay [2]; 43% in [3]; 85% in [4]; 92% in assay [5]; 92% in [6]. In addition, the residual activity came to 95% in assay [7]; 69% in assay [8]; 83% in [9]; 78% in [10]; 34% in assay [11]; 99% in assay [12]. Also, the residual activity in assay [13] stood at 95%; in [14], 93%; in [15] it was 79%; in [16], 92%; in [17], 109%; in assay [18], 94%.
